# Measurements reported in PubChem BioAssay.
# Values without a mark were called inactive. Calls of active or inactive are those of the source. Unless noted, no stated cut-off is given here; in the data, active means inhibition above about 28%; inactive means the rest.
# Tests used:
# [1] = StAR promoter reporter inhibitors, counter-screen for LRH-1 inverse agonist project, cell-based, luminescence, high throughput (AID 651611); details: StAR promoter luciferase reporter counterscreen, at 3.6 µM, hits give high values
# [2] = biological target: Nuclear receptor subfamily 5 group A member 2 (Homo sapiens) (UniProt O00482); test: NR5A2 activity suppression in reporter cells – cell-based, luminescence, confirmation (AID 651613; in the data active means inhibition above about 42%;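 further: HEK293T cells co-transfected with LRH-1 and StAR promoter luciferase reporter; 0% = vehicle wells and 100% = parental cells lacking receptor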); details: cell-based LRH-1 luciferase reporter, inverse agonism; at 3.6 µM; hits give high values
# [3] = biological target: Steroidogenic factor 1 (Homo sapiens) (UniProt Q13285); test: inverse agonism at SF1 nuclear receptor – cell-based, luminescence, high throughput, counter-screen for LRH-1 inverse agonist project (AID 651614; in the data active means inhibition above about 44%;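 further: cells cotransfected with StAR promoter reporter and SF1 expression vector; 0% = vehicle on cells with receptor and 100% = vehicle on cells lacking receptor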); details: cell-based SF1 luciferase reporter, at 3.6 µM, hits give high values
# [4] = compounds suppressing VP16-driven luciferase signal – cell-based, luminescence, high throughput, counter-screen for LRH-1 inverse agonist project (AID 651615; in the data active means inhibition above about 33%); details: Gal4-VP16 luciferase reporter cells, at 3.6 µM, hits give high values
# Sequence of Nuclear receptor subfamily 5 group A member 2 (Homo sapiens) (O00482 whole entry, looked up): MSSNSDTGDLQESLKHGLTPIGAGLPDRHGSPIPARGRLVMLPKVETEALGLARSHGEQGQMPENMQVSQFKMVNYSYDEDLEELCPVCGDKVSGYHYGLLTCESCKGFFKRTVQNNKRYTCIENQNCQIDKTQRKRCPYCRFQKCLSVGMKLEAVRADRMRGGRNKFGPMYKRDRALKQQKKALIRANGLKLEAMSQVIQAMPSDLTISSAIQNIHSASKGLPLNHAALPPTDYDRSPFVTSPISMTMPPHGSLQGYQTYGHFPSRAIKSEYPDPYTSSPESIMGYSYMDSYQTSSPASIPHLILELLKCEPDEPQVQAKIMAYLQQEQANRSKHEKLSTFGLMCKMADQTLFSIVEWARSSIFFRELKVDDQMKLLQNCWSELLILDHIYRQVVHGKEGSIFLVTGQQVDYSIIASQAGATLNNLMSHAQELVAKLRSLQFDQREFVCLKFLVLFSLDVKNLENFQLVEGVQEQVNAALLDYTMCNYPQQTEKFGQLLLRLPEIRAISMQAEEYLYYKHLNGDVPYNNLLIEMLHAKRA
# Sequence of Steroidogenic factor 1 (Homo sapiens) (Q13285 whole entry, looked up, the tested form may be a part): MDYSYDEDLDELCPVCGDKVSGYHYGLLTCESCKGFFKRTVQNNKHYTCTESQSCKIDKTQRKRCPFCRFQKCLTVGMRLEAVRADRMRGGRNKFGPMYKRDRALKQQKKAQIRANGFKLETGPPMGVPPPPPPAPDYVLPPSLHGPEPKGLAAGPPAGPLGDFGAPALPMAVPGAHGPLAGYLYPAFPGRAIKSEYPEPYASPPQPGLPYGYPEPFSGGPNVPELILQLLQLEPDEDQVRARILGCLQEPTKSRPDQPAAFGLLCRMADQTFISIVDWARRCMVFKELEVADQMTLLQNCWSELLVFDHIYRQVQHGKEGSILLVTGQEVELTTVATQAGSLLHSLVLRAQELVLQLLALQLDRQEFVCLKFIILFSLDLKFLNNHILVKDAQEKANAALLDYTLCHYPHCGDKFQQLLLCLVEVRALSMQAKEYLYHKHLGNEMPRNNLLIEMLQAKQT
SMILES,inhibition [1] [%],inhibition [2],inhibition [3],inhibition [4]
COc1ccc(NC(=O)CSc2nc(O)cc(=O)n2-c2ccccc2OC)cc1,4.7,47.5% (active),38.3%,2.37%
CCN(CC)S(=O)(=O)c1ccc(N2CCCC2)c(NC(=O)c2ccc([N+](=O)[O-])o2)c1,19.4,55.4% (active),56.6% (active),10.5%
O=C(Nc1ccc(F)cc1)c1oc2ccccc2c1NC(=O)C1CC1,24.4,50.9% (active),62.2% (active),3.97%
CCOC(=O)c1cnc(-n2nc(C)cc2C)nc1NC1CCCC1,0.01,56.9% (active),52.4% (active),9.25%
COc1ccc(Nc2nc(Nc3ccc(OC)cc3)nc(SC3=NCCS3)n2)cc1,19.6,53.3% (active),53.4% (active),4.27%
CCCc1cc(=O)oc2cc(OCC(=O)NCCc3c[nH]c4ccc(OC)cc34)ccc12,6.12,28.9%,40.4%,-23.9%
O=C(CN1C(=O)C(c2ccc(F)cc2)=NC12CCCC2)Nc1ccc(F)cc1,23.4,52.2% (active),49.4% (active),38.4% (active)
O=C(Nc1nc(-c2cccs2)cs1)c1ccc([N+](=O)[O-])o1,-1.18,51.9% (active),62.9% (active),-34.9%
Cn1c(CCNC(=O)c2cccs2)nnc1SCC(=O)N1CCN(c2ccccc2)CC1,7.98,29.8%,28.4%,0.01%
CCCCc1c(O)nc(SCC(=O)Nc2ccc3c(c2)CCC3)[nH]c1=O,6.25,37.2%,51.8% (active),0.43%
O=C(Nc1cccc([N+](=O)[O-])c1)c1ccc([N+](=O)[O-])o1,24,64.7% (active),70.5% (active),-20.3%
CCOc1ccc(NC(=O)CN2CCN(CC(=O)Nc3ccc(OC)cc3)CC2)cc1,9.49,58.5% (active),56.2% (active),8.13%
Cc1ccc2nc(-c3ccc(NS(C)(=O)=O)cc3)cc(-c3ccccc3)c2c1,8.04,51.1% (active),51.8% (active),-2.14%
CCCc1cc(=O)n2nc(N3CCC(C(=O)N4CCN(c5ccc(OC)cc5)CC4)CC3)sc2n1,12.6,56.5% (active),55.1% (active),49.8% (active)
Cc1c(F)cccc1NS(=O)(=O)c1ccc(N2CCCC2=O)cc1,-2.14,56% (active),47.1% (active),3.58%
CC(O)(c1ccc(F)c(F)c1)c1nc(-c2ccc(S(C)(=O)=O)cc2)cs1 (stereo unspecified),3.51,53.5% (active),49.5% (active),-2.47%
CC(C)CNC(=O)COC(=O)c1c2c(nc3ccccc13)/C(=C/c1cccs1)CC2,-15.9,4.19%,-12.8%,-8.73%
Cn1c(SCC(=O)Nc2ccc(N3CCOCC3)cc2)nnc1-c1ccco1,0.8,56.5% (active),49.4% (active),-17.8%
O=C(NNc1c(F)c(F)cc(F)c1F)C1CCN(S(=O)(=O)c2ccccc2F)CC1,-3.09,8.61%,22.4%,4.32%
CCn1nnnc1SCC(=O)N(C)C1CCS(=O)(=O)C1 (stereo unspecified),12.5,47.9% (active),48.1% (active),-0.7%
S=C(NCCc1ccccc1)Nc1cccc2cnccc12,-5.25,45.1% (active),47.5% (active),42.3% (active)
COc1ccc(-c2cc3ccccc3oc2=O)cc1NC(=O)c1ccc([N+](=O)[O-])o1,-51.4,16%,22.5%,-68.2%
O=Cc1ccc2c(c1)CCN2Cc1ccccc1,4.56,56.6% (active),55.7% (active),-34.1%
NS(=O)(=O)c1ccc(O)c(NC(=O)c2ccc([N+](=O)[O-])o2)c1,13.8,67.2% (active),61.2% (active),2.28%
